Data published in PubChem BioAssay (NCATS).
Results filed as inconclusive are left out. The source made the active and inactive calls. Calls come from the whole dose curve; as a rule, active = well fitted curve in the direction sought with a large enough effect; inconclusive = small, poorly fitted or top-dose-only effect, or another doubt; inactive = no such curve, though single readings can be large; an effect the other way counts as inactive or inconclusive. Where a SMILES comes first, the peptide text is derived from it.

Assays:
[1] = target: Calcium and integrin-binding protein 1 (Homo sapiens) (UniProt Q99828); experiment: Primary qHTS for Identification of Calcium Integrin Binding Protein 1 (CIB1) Competitor (AID 1508620);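 note: GST tagged CIB1 binding a fluorescein labelled alphaIIb integrin peptide tracer; top concentration of the series differs between compounds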
Method in brief: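 Fluorescence polarization competition: GST-tagged CIB1 (1 uM final) preincubated with compound 15 min at room temperature, then FITC-labelled alphaIIb peptide (100 nM final) added. After 15 min at room temperature, polarization read at Ex 480/Em 540.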

[2] = Primary qHTS for inhibitors of nuclear receptor binding SET domain protein 2 (NSD2) in an isogenic RCH-ACV NSD2 p.E1099K mutant (9B) (AID 1645876); note: nearly all actives have a fitted effect of over 70% in size
[3] = Primary qHTS for inhibitors of nuclear receptor binding SET domain protein 2 (NSD2) in an RCH-ACV wild type WT cells (2C) (AID 1645877); note: nearly all actives have a fitted effect of over 70% in size
% is set by controls: 0 for no effect and ±100 for the full control effect.

Chain of Calcium and integrin-binding protein 1 (Homo sapiens) (Q99828 whole entry, looked up): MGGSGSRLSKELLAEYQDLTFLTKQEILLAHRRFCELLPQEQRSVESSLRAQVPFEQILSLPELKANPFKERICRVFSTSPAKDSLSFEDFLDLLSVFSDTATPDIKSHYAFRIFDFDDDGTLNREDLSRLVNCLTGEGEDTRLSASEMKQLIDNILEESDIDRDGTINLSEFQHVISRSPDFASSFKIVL

O=C(O)C(Cc1ccccc1)NC(=O)C1CCCN1 (stereo not drawn) (H-Pro-Phe-OH; configuration not given here)
inactive: Potency [1] | Potency [2] | Potency [3]

C=C1CCC(OC(C)=O)C2(C)CC3OC(=O)C(C)=C3CC12 (configuration not stated)
inactive: Potency [1] | Potency [2] | Potency [3]

COc1ccc(C2OCC3C(c4cc(OC)c5c(c4)OCO5)OCC23)cc1OC (configuration not stated)
inactive: Potency [1] | Potency [2] | Potency [3]

O=C(Nc1ccn(Cc2c(F)cccc2C(F)(F)F)n1)c1c(F)cccc1F
inactive: Potency [1] | activity change, negative = viability loss [2] -7.96% [at 9.23 µM] | activity change, negative = cell killing [3] -25.3% [at 9.23 µM]

Cc1occc(=O)c1O[C@@H]1O[C@H](CO)[C@@H](O)[C@H](O)[C@H]1O
inactive: Potency [1] | Potency [2] | Potency [3]

C/C=C1/[C@H](O[C@@H]2O[C@H](CO)[C@@H](O)[C@H](O)[C@H]2O)OC=C(C(=O)OC)[C@H]1CC(=O)OCCc1ccc(OC(=O)C[C@@H]2C(C(=O)OC)=CO[C@@H](O[C@@H]3O[C@H](CO)[C@@H](O)[C@H](O)[C@H]3O)/C2=C/C)cc1
inactive: Potency [1] | activity change, negative = viability loss [2] -12% [at 9.23 µM] | activity change, negative = cell killing [3] -15% [at 9.23 µM]

CC1C2=CC(=O)OC2(O)CC2C1C(O)CC1C(C)(CO)CCCC21C (configuration not stated)
inactive: Potency [1] | Potency [2] | Potency [3]

COC(=O)C1=CO[C@@H](O[C@@H]2O[C@H](CO)[C@@H](O)[C@H](O)[C@H]2O)C2C1CC(O)C2C (some centres not stated)
inactive: Potency [1] | Potency [2] | Potency [3]

CC(=O)OC1C(O)C(C)(O)C(/C=C/C(=O)O)C2(C)CCCC(C)(C)C12 (configuration not stated)
inactive: Potency [1] | Potency [2] | Potency [3]
